Screening results: PubChem BioAssay, National Center for Advancing Translational Sciences (NCATS)
Only some compounds are listed: those with a hit (about 1.8% of all), similar ones and a draw of the others.
KCNH2 WT inh: KCNH2 (human, wildtype) channel inhibition; Q12809; U2OS, BacMam KCNH2, thallium flux FluxOr; stronger effect = lower value; activity change, % at 1.84 µM; hit rate 0.37% among 340,000; AID 720551;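 active means maximum activity change below -70%; inconclusive means maximum activity change between -70% and -50%; inactive means maximum activity change above -50%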; further: on the % scale 0 is the no-effect control and ±100 the full control effect
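U2OS cells were transduced with wild-type KCNH2 virus (2.03 x 10^8 / mL) for 4 h at room temperature, then cultured overnight at 37 C. Thallium flux was read with FluxOr dye. Rate constants were normalized to DMSO controls.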
AT treatment: potential ataxia-telangiectasia treatment | hit rate 0.19% among 320,000 | F2112 A-T fibroblasts, KAP-1 phosphorylation AlphaLISA; neocarzinostatin DNA damage 30 min before lysis | Potency, µM (series often up to 57.5 µM), for inactives: at the highest dose activation, hits mostly activators; further: potency means the concentration at half of the fitted maximal effect; % of control where 0% means no effect; nearly all actives have a fitted effect of over 45% in size
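hTERT-immortalized A-T patient fibroblasts (F2112), 500 cells/well in OPTI-MEM, 1% FBS, got compounds for 60 min, then NCS for 30 min at 37C. Lysates were then assayed for phospho-KAP-1 by AlphaLISA (anti-pKAP1 donor, anti-KAP1 acceptor beads), 6 hr at 25C.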
KCNH2 3.1 inh: KCNH2 3.1 (human) potassium channel inhibition; hit rate 0.95% among 340,000; AID 720553; activity change, % (tested at about 1.8 µM); U2OS KCNH2 3.1, thallium flux FluxOr; stronger effect = lower value;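 active means maximum activity change below -70%; inconclusive means maximum activity change from -70% to -50%; inactive means maximum activity change above -50%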;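 further: thallium influx rate constant from kinetic fluorescence after stimulation buffer; on the % scale 0 is the no-effect control and ±100 the full control effect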
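Virally transduced U2OS (3.1 isoform, 4 h infection in dark at RT) → overnight 37 C → FluxOr + Red40 in HBSS/HEPES, 45 min → stimulation buffer, 2 min kinetic read → rate constant vs DMSO controls.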
12-LOX inh: ALOX12 (human) lipoxygenase inhibition | purified 12hLO, xylenol orange hydroperoxide absorbance | P18054 | hit rate 1.1% among 580,000 | Potency, µM (top dose mostly 108 µM), without a hit: at the top dose activity change, negative = inhibition, actives largely listed as inhibitors | AID 1671190; further: potency means the concentration at half of the fitted maximal effect; on the % scale 0 is the no-effect control and ±100 the full control effect
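Purified human 12hLO at 150 nM in 25 mM Hepes, 0.01% Triton X-100, pH 7.0, preincubated 15 min at room temperature with compound. Reaction started with 40 uM arachidonic acid, 30 min at room temperature. Hydroperoxide measured by Fe-xylenol orange, 573/405 nm absorbance ratio.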
* marks the source's active call; other numbers are inactive results; ! = a repeat was not active; [ ] = dose if it differs, or a comment. Unless noted, the call rests on the fitted dose curve; in most records, active means well fitted curve in the direction sought with a large enough effect; inconclusive means small, poorly fitted or top-dose-only effect, or another doubt; inactive means no such curve, though single readings can be large; an effect the other way counts as inactive or inconclusive.

CCOC(=O)c1sc(Nc2ccccc2C)nc1C(F)(F)F was read as 12-LOX inh -22%.
For O=C(Nc1ccccc1)c1ccc(CSc2ccc(C(F)(F)F)cn2)cc1 the results were 12-LOX inh 5%.
S=c1[nH]cnc2scc(-c3ccc(Br)cc3)c12 was read as KCNH2 WT inh -84*, AT treatment 0%, KCNH2 3.1 inh 0 and 12-LOX inh -12%.
For O=C(/C=C/c1ccc(-c2ccccc2Cl)o1)c1ccccc1 the results were 12-LOX inh 20µM*.
`Cn1nc(CC(=O)Nc2ccccc2O)c2ccccc2c1=O` gave 12-LOX inh -15%.
NC(=O)NC(=O)COC(=O)c1cc(-c2ccco2)nc2ccccc12 was read as 12-LOX inh 14µM*.
For CCSc1nc2ccccc2n1C(=O)/C=C\c1ccc(OC)c(OC)c1 the results were KCNH2 WT inh 16, AT treatment 18µM*, KCNH2 3.1 inh 0 and 12-LOX inh -15%.
Screening CCNC(=O)NC(=O)C(C)OC(=O)c1cc(-c2ccco2)nc2ccccc12 (stereo unspecified) returned 12-LOX inh 13µM*.
For COC(=O)C1=CN(C(C)C)C=C(C(=O)OC)C1c1cc(Br)c(OC)c(OC)c1 the results were KCNH2 WT inh -3, AT treatment 20µM*, KCNH2 3.1 inh 1 and 12-LOX inh -21%.
Screening CSc1nnc(-c2cnccn2)n1C returned KCNH2 WT inh -15, AT treatment -1%, KCNH2 3.1 inh -97* and 12-LOX inh -11%.
Screening CC1(c2ccccc2)N(Cc2ccccc2)C(=O)OC12CCN(Cc1c[nH]c3ccccc13)CC2 (stereo unspecified) returned 12-LOX inh 45µM*.
Screening COCCn1c(C)cnc1CCNC(=O)C1(c2ccc(OC)cc2)CC1 returned 12-LOX inh 13%.
`O=C(/C=C/c1cccc(O)c1)c1cccnc1` gave KCNH2 WT inh 8, AT treatment -2%, KCNH2 3.1 inh 1 and 12-LOX inh -10%.
Screening CCCCN(CCCC)Cc1cc(=O)oc2cc(C)c(O)cc12 returned 12-LOX inh 40µM*.
Screening CCCn1cnnc1CNC(=O)C1(Oc2ccc(Cl)cc2)CCNCC1 returned 12-LOX inh 4%.
Screening Fc1ccc(/C=N/Nc2ccc(Cl)c(Cl)c2)cc1F returned 12-LOX inh 5µM*.
COCCN1CCCN(C(=O)c2ccc(F)c(F)c2)c2ccccc21 was read as 12-LOX inh 45µM*.
`O=C1CCN(C(=O)[C@@H](Cc2ccccc2)NS(=O)(=O)c2cccs2)CCOCCN1` gave 12-LOX inh 1%.
Screening CC1CCN(Cc2cc(=O)oc3ccc(C(C)C)cc23)CC1 returned KCNH2 WT inh -15, AT treatment 35%, KCNH2 3.1 inh -6 and 12-LOX inh inconclusive.
COc1ccc2cc(C3CC(c4ccco4)=NN3S(=O)(=O)c3ccccc3)c(Cl)nc2c1 (stereo unspecified) was read as KCNH2 WT inh -8, AT treatment -9%, KCNH2 3.1 inh -83* and 12-LOX inh inconclusive.
For COc1ccc(C(=O)N2CCCC(C(=O)Nc3cccc(C#N)c3)C2)c2ccccc12 (stereo unspecified) the results were 12-LOX inh 10%.
Screening Cc1ccc(NC(=O)c2ccc(NCCN)c([N+](=O)[O-])c2)cc1 returned KCNH2 WT inh 9, AT treatment -7%, KCNH2 3.1 inh -3 and 12-LOX inh inconclusive.
Screening CN(CC(=O)N(C)C)Cc1coc(-c2ccc(Cl)cc2)n1 returned 12-LOX inh 28%.
CNC(=O)[C@@H]1C[C@@H](O)CN1C1CCN(C(=O)Cn2c(=O)oc3ccccc32)CC1 was read as 12-LOX inh 39%.
Cc1ccc(C(=O)CSC2=C(C#N)C(c3ccco3)CC(=O)N2)c(C)c1 (stereo unspecified) was read as KCNH2 WT inh 10, AT treatment -4%, KCNH2 3.1 inh 20 and 12-LOX inh 50µM*.
For O=C(O)c1ccccc1SC1CC(=O)N(c2cccc3ccccc23)C1=O (stereo unspecified) the results were KCNH2 WT inh 4, AT treatment 0%, KCNH2 3.1 inh -23 and 12-LOX inh -16%.
C[C@@H](CC(=O)O)[C@@H](N)C(=O)O was read as 12-LOX inh 20µM*!.
Screening COCCCn1c(C23CC4CC(CC(C4)C2)C3)n[nH]c1=S returned KCNH2 WT inh 5, AT treatment -4%, KCNH2 3.1 inh -14 and 12-LOX inh inconclusive.
COc1c(-c2ccc(O)c(O)c2)oc2cc(O)cc(O)c2c1=O was read as KCNH2 WT inh 6, AT treatment -24%, KCNH2 3.1 inh 3 and 12-LOX inh 7.1µM*.
`CCN1c2cc(C(=O)Nc3ccccc3F)ccc2C(=O)N2CCCC21` (stereo unspecified) gave 12-LOX inh 17%.
Screening O=C1NC(=Nc2ccccc2)S/C1=C\c1ccccc1 returned KCNH2 WT inh -10, AT treatment -9%, KCNH2 3.1 inh -5 and 12-LOX inh -14%.
For CCc1cc(C(=O)NNC(=S)NC(=O)c2ccccc2)cs1 the results were 12-LOX inh 40µM*.
Cc1ccc(C(=O)NNC(=O)c2n[nH]c(=O)c3ccccc23)cc1C was read as KCNH2 WT inh 6, AT treatment -11%, KCNH2 3.1 inh -79* and 12-LOX inh 471%.
`COc1ccc(CCN(C)C/C=C/c2ccccc2[N+](=O)[O-])cc1OC` gave KCNH2 WT inh 5, AT treatment 1%, KCNH2 3.1 inh -33 and 12-LOX inh 0.89µM*.
`CCc1cccc(NC(=O)N2CCc3c(c4cc(F)ccc4n3C)C2)c1` gave 12-LOX inh 127%.
Screening COc1ccc(OC)c(-c2nnc3n2N=C(c2ccc(OC(F)F)c(OCC4CC4)c2)CS3)c1 returned AT treatment -15% and 12-LOX inh -5%.
For CC(C)(C#CC(O)(c1ccccc1)c1ccccc1)[N+](C)(C)Cc1ccccc1 the results were 12-LOX inh 11%.
Screening CCCCNC(=O)c1cc(-c2ccc(OCC)cc2)nc2ccccc12 returned 12-LOX inh -40%.
CCC(C)Sc1cccc(-c2nc3cc(C)ccn3c2NCc2ccccc2)c1 (stereo unspecified) was read as KCNH2 WT inh 3, AT treatment 22µM*, KCNH2 3.1 inh -41 and 12-LOX inh inconclusive.
COc1ccccc1NC(=O)Cc1csc(NC(=S)Nc2ccccc2)n1 was read as KCNH2 WT inh 6, AT treatment 1%, KCNH2 3.1 inh 10 and 12-LOX inh 18µM*.
